Here are results for 14 compounds from PubChem BioAssay AID1224861 (National Center for Advancing Translational Sciences (NCATS), 2016).

Structures are written as SMILES. Records with an inconclusive call do not appear. Entries that show only a call come without a potency. Activity calls are given as the source filed them. Calls follow the shape of the dose curve; as a rule, active = well fitted cell-killing curve with a large enough effect; inconclusive = small, poorly fitted or top-dose-only effect, or effect the other way; inactive = flat fitted curve, though single readings scatter.

The assay in a line: Compound cytotoxicity measured by an ATP content assay as a counter-screen for lead compounds in human astrocytes. The following applies: human astrocytes viability, ATP luminescence; series mostly up to 46.1 µM. How it is done:
National Center for Advancing Translational Sciences [NCATS] Johns Hopkins University School of Medicine Florida State University Assay Overview: Many compounds can cause cytotoxicity at high compound concentrations. […] The compound cytotoxicity may also cause side effects or toxicity in human. Thus, the compound cytotoxicity needs to be measured in each cell type and each compound incubation time - same as these in the compound screening assay. The compound cytotoxicity can be measured by cell viability assays such as the ATP content assay. We use an ATP content assay kit for cell viability measurement. It measures ATP content (level) in human astrocytes using a luminescence readout that is proportional to viable cell numbers. Decrease in the luminescence signal after the compound treatment indicates reduced cell viability and cell death caused by compound treatment.
Assay Protocol Summary: The medium for astrocytes contains AM basal medium (ScienCell, Cat.# 1801), AGS (ScienCell, Cat.# 1801), 10% FBS, and 1% Pen/Strep. The ATP content assay kit (PerkinElmer, Cat.# 6016731) was used to determine cell viability. The reagent was reconstituted and prepared as described by the manufacturer. Cells were seeded in 384- or 1536-well assay plates and cultured at 37 C with 5% CO2 for 16 to 20 hours. The typical cell seeding density in the 1536-well plate assay is 350 cells/well in 3 ul medium for astrocytes in the tissue cultured treated/PDL coated plates. Compounds were added to cells and incubated for a specific time such as 6, 24, or 72 hours before addition of the reagent mixture of the ATP content assay kit at 1:1 ratio. After incubation at room temperature for 10 minutes, the luminescence intensity in assay plates was measured using a ViewLux plate reader (PerkinElmer). […] The percentage inhibitions of the decreased cell viability by small molecules were then calculated that indicate compound cytotoxicity.
(In general: The purpose of a counterscreen is to sort out artefacts and off-target activity.)
With `COC1(CS(=O)c2ccccc2)CCN(CCc2c[nH]c3ccc(F)cc23)CC1` (centres undefined), the Potency entry is “inactive”. For the compound `COP(=S)(OC)SCN1C(=O)c2ccccc2C1=O`, the Potency result is “inactive”. With `O=C1CCC[C@@H]2[C@H]3CCCN4CCC[C@@H](CN12)[C@@H]34`, the Potency result is “inactive”. In the case of `CN1CC[C@@]2(C)c3cc(OC(=O)Nc4ccccc4)ccc3N(C)[C@@H]12` it was “inactive”; in that of `O=C(Nc1ccc(Br)cc1)c1cc(Br)cc(Br)c1O`, 15.5 µM (active). In the case of `CC[n+]1c(-c2ccccc2)c2cc(N)ccc2c2ccc(N)cc21` it was “inactive”.

For the compound `COc1cccc2c1C(=O)c1c(O)c3c(c(O)c1C2=O)C[C@@](O)(C(=O)CO)CC3OC1CC(N2CCOC(OC)C2)C(O)C(C)O1` (some centres undefined), the Potency entry is “inactive”. As for `O=c1c2ccccc2[se]n1-c1ccccc1`, the Potency is 9.75 µM (active). `Oc1ccc([C@H]2CNCc3c2ccc(O)c3O)cc1O`: the Potency entry is “inactive”.

As for `CC(O)CN1CCN(CC(=O)[O-])CCN(CC(=O)[O-])CCN(CC(=O)[O-])CC1.[Gd+3]` (centres undefined), the Potency entry was “inactive”. Take `Cc1ccc([N+](=O)[O-])[c]2c1[O][Hg]2`: the Potency is 3.08 µM (active). For `O=C1C=CC[C@@H]2[C@H]3CCCN4CCC[C@@H](CN12)[C@@H]34`, the Potency result is “inactive”. In the case of `CC(C)[N+](C)(CCC(C(N)=O)(c1ccccc1)c1ccccc1)C(C)C` it was “inactive”; in that of `CC(C)N[C@@H]1CCn2c(=O)[nH]c3cccc(c32)[C@@H]1O`, “inactive”.
